Data on 38 compounds can be found in the supplement of paper PMC10732440.

In the test the test system is Caenorhabditis elegans N2 infected with Nematocida parisii ERTm1. Description: progeny production relative to DMSO uninfected control; higher = more progeny despite microsporidia infection (inhibition of infection with low host toxicity). To be noted: infection time 6 days. An outline of the steps: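 Wild-type C. elegans L1 larvae, synchronised by bleaching, were added at 100 per well to 96-well plates containing K-medium, E. coli OP50 and 15,000 N. parisii spores/μL, and compound was pinned in to 100 μM or 40 μM in 1% DMSO. The plates were shaken at 21°C for 6 days, after which worms were stained with Rose Bengal, scanned on a flatbed scanner and counted using WorMachine. Each compound and dose was run three times. Progeny production is expressed as a percentage of wells with vehicle but no spores, averaged over the replicates.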

SMILES strings stand for the structures. ± gives the standard deviation of the averaged measurements.

As to `Fc1ccc(-n2cc(Cn3c(-c4cccc(F)c4)nc4ccccc43)nn2)cc1`, the progeny production (40 µM) worked out at 3.69 ± 0.39%.
For the compound `COc1cc(C(C(=O)NC2CCCCC2)N(C(=O)Cc2c[nH]c3ccccc23)c2ccc(C(C)C)cc2)cc(OC)c1OC` (centres undefined), the progeny production reads like this: (40 µM) 5.01 ± 0.57%; (100 µM) 7.98 ± 2%.
For `C[C@@H](NC(=O)c1cccc(-c2cnc(-c3cc4ccccc4cn3)[nH]2)c1)c1ccc(F)cc1` the same measures were 5.74 ± 3.9% and 8.24 ± 5.7%.
The like results for `CN(C)CCNC(=O)c1cccc2cccnc12` were, in that order, 5.46 ± 4.5% and 14.7 ± 8%.
In turn, `CC[C@H]1OC(=O)[C@H](C)[C@@H](O[C@H]2C[C@@](C)(OC)[C@@H](O)[C@H](C)O2)[C@H](C)[C@@H](O[C@@H]2O[C@H](C)C[C@H](N(C)C)[C@H]2O)[C@](C)(O)C[C@@H](C)C(=O)[C@H](C)[C@@H](O)[C@]1(C)O` returned a progeny production (40 µM) of 3.49 ± 0.53%.
Same read-out and setting: for `Clc1cc(Cl)c2c(c1)CCc1ccccc1C2n1ccnc1` (centres undefined) the value was 7.16 ± 0.49%.
In the case of `CC(C)Nc1nc2cc(Cl)c(Cl)cc2n1[C@H]1O[C@@H](CO)[C@H](O)[C@@H]1O`, the progeny production (40 µM) came to 3.85 ± 0.59% and the progeny production (100 µM) amounted to 9.08 ± 2.1%.
Regarding `CC#C[C@]1(O)CC[C@H]2[C@@H]3CCC4=CC(=O)CCC4=C3[C@@H](c3ccc(N(C)C)cc3)C[C@@]21C`, the progeny production runs as follows: (40 µM) 4.64 ± 1.1%; (100 µM) 14.9 ± 4.7%.
For `Cc1cc(NS(=O)(=O)c2ccc(-c3ccc(F)cc3F)cc2)no1`, the progeny production (40 µM) was found to be 4.39 ± 1.9%.
Regarding `O=C(Nc1nnc(-c2ccccc2)o1)c1ccc(F)cc1`, the progeny production (40 µM) amounted to 5.03 ± 1.8% and the progeny production (100 µM) came to 6.37 ± 4.7%.
`CCCCCCCc1[nH]c2ccccc2c(=O)c1O`: the progeny production runs as follows: (40 µM) 7.38 ± 1.2%; (100 µM) 21.2 ± 19%.
For `CN1c2ccc(Cl)cc2N(c2ccccc2)C(=O)c2cn(Cc3ccc(CN4CCOCC4)cc3)nc21` the same measures were 5.41 ± 0.76% and 6.28 ± 3%.
The like results for `CC(=O)N1c2ccccc2NC2=C(C(=O)CC(C)(C)C2)C1c1ccc(OCc2ccccc2)cc1` (centres undefined) were, in that order, 4.92 ± 0.34% and 9.82 ± 5.5%.
Turning to `Oc1c(C(Nc2ccccn2)c2ccccc2)ccc2cccnc12` (centres undefined), the progeny production was determined as 8.66 ± 7.6% (40 µM) and 9.12 ± 7.2% (100 µM).
The like results for `CCc1ccccc1OCCN1CCCCCC1` were, in that order, 7.17 ± 1.6% and 20.2 ± 6%.
For `CC(C)(C)c1ccc(OCCn2nc(C(=O)O)c3ccccc3c2=O)cc1` the same measures were 4.58 ± 1.4% and 12 ± 6.5%.
For `Nc1nc(C(F)(F)F)cc2c1[nH]c(=O)n2Cc1ccccc1` the same measures were 2.69 ± 0.61% and 17.2 ± 1.5%.
Take `OC(Cn1cncn1)(Cn1cncn1)c1ccc(F)cc1F`: the progeny production (40 µM) came out at 3.82 ± 1.7% and the progeny production (100 µM) is 22 ± 18%.
In the case of `O=C(c1ccccc1)N1CCN(c2ccccc2NC(=O)C(Cl)(Cl)Cl)CC1`, the progeny production (40 µM) stood at 13 ± 10% and the progeny production (100 µM) came to 12.7 ± 8.6%.
The like results for `N=c1n(CCN2CCCCC2)c2ccccc2n1CC(O)COc1ccc(Cl)cc1Cl` (centres undefined) were, in that order, 5.53 ± 1.7% and 9.49 ± 8.7%.
The like results for `O=C(Nc1ccccc1C(=O)O)c1cccc(Oc2ccccc2)c1` were, in that order, 3.52 ± 1.3% and 16.2 ± 14%.
For `COc1ccc2c(c1)cc(CNC(=O)c1cc3ccccc3o1)n2CC(=O)O` the same measures were 3.92 ± 2.4% and 17.7 ± 17%.
`Nc1nc(=O)[nH]cc1F`: the progeny production worked out at 5.01 ± 1.2% (40 µM) and 23.7 ± 7.4% (100 µM).
In turn, `O=c1nc(N2CCN(CC3CCCCC3)CC2)sc2c([N+](=O)[O-])cc(C(F)(F)F)cc12` came in with a progeny production (40 µM) of 4.77 ± 2.5% and a progeny production (100 µM) of 9.3 ± 5.1%.
The like results for `Nc1nc(-c2ccccc2)nc2c1ncn2[C@@H]1O[C@H](COS(=O)(=O)NC(=O)c2ccccc2O)[C@@H](O)[C@H]1O` were, in that order, 6.94 ± 2.3% and 6.74 ± 3.1%.
For `Nc1ccc(-c2nc3cc(C(F)(F)F)ccc3n2C23CC4CC(CC(C4)C2)C3)cc1` the same measures were 5.81 ± 2.1% and 17 ± 6%.
The like results for `C[C@H](NC(CC(=O)c1ccccc1C(F)(F)F)C(=O)O)c1ccccc1` (some centres undefined) were, in that order, 8 ± 6.4% and 5.89 ± 3.9%.
The compound `Fc1ccc2c(/C=C/c3nnn[nH]3)c[nH]c2c1` came in with a progeny production (40 µM) of 3.91 ± 4% and a progeny production (100 µM) of 12.2 ± 9.8%.
With `FC(F)(F)Oc1ccc(Nc2ccc3cccc(Cl)c3n2)cc1`, the progeny production reads like this: (40 µM) 6.88 ± 1.5%; (100 µM) 11.1 ± 7.2%.
Regarding `CC(C)c1ccc(COc2cccc(-c3cc([S+](C)[O-])c(C#N)c(=O)[nH]3)c2)cc1` (centres undefined), the progeny production (40 µM) is 2.96 ± 1.6% and the progeny production (100 µM) turned out to be 21.4 ± 25%.
`COc1cc(NCc2ccc3nc(N)nc(N)c3c2C)cc(OC)c1OC` had a progeny production (40 µM) of 2.11 ± 0.79%.
`N[C@@H]1CN(c2c(F)cc3c(=O)c(C(=O)O)cn([C@@H]4C[C@@H]4F)c3c2Cl)CC12CC2`: the progeny production reads like this: (40 µM) 9.37 ± 3.9%; (100 µM) 13.4 ± 6.8%.
The like results for `Clc1ccc(COC(Cn2ccnc2)c2ccc(Cl)cc2Cl)c(Cl)c1` (centres undefined) were, in that order, 4.89 ± 1.7% and 8.86 ± 1.6%.
As for `C[C@H]1COc2c(N3CCN(C)CC3)c(F)cc3c(=O)c(C(=O)O)cn1c23`, the progeny production by setting is: (40 µM) 5.38 ± 2.2%; (100 µM) 12.8 ± 9.1%.
In turn, `COc1cc(C)c2c(Oc3cccc(C(F)(F)F)c3)c(OC)cc(NC(C)CCCN)c2n1` (centres undefined) showed a progeny production (40 µM) of 4.23 ± 1%.
On to `CCN(CC)CCn1c(=N)n(CC(O)COc2ccc(Cl)cc2Cl)c2ccccc21` (centres undefined), for which the progeny production (40 µM) was determined as 7.02 ± 2.2% and the progeny production (100 µM) worked out at 16.5 ± 20%.
The like results for `c1ccc(-c2nnc3c4ccccc4c(N4CCNCC4)nn23)cc1` were, in that order, 2.73 ± 0.97% and 15.6 ± 12%.
The compound `Cc1cc(-c2ccccc2)c(C(=O)C(=O)Nc2ccc(N3CCN(c4ncc(F)cn4)CC3)cc2)n1C` gave a progeny production (40 µM) of 2.94 ± 0.74%.
